# Measurements as given in PubChem BioAssay.
# Values joined by “and” are separate entries in the source; they are usually repeats but may differ in a detail not shown here. Identical values can stand only once. Active and inactive are the calls of the source.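 How the source made its calls, unless noted: active means normalized viability below 100% at a tested concentration; inactive means the rest.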
# Experiments:
# [1] = sensitizers of A549 cells to miR-34 induction, primary screen, imaging, A549 dox-inducible miR-34, nuclei and caspase counts (AID 1347080;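 active means compounds whose cell count with miR-34 switched on is under 0.7 times the count with it off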); details: A549 miR-34 inducible, Hoechst nuclei count, 48 h
# [2] = survival rescue of mitochondrial mutant cells in low glucose, primary screen, MELAS cybrids, Rieske KO mouse fibroblasts, CellTiter-Glo (AID 1508586;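 active means mean z-score across replicates of 1.96 or higher in either the MELAS or the Rieske mutant cell line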;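 further: z relative to plate mean and SD of compound and empty wells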)
# [3] = biological target: NAD(+) hydrolase SARM1 (Homo sapiens) (UniProt Q6SZW1); assay: SARM1 TIR NADase inhibitors, cell lysate, NAD-Glo luminescence (AID 1508614;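 active means compound whose remaining NAD level is above about 45 nM, limit read from the data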); details: SAM-TIR HEK293T lysate NADase, at 1 µM, stronger effect = higher value
# Sequence of NAD(+) hydrolase SARM1 (Homo sapiens) (Q6SZW1 whole entry, looked up): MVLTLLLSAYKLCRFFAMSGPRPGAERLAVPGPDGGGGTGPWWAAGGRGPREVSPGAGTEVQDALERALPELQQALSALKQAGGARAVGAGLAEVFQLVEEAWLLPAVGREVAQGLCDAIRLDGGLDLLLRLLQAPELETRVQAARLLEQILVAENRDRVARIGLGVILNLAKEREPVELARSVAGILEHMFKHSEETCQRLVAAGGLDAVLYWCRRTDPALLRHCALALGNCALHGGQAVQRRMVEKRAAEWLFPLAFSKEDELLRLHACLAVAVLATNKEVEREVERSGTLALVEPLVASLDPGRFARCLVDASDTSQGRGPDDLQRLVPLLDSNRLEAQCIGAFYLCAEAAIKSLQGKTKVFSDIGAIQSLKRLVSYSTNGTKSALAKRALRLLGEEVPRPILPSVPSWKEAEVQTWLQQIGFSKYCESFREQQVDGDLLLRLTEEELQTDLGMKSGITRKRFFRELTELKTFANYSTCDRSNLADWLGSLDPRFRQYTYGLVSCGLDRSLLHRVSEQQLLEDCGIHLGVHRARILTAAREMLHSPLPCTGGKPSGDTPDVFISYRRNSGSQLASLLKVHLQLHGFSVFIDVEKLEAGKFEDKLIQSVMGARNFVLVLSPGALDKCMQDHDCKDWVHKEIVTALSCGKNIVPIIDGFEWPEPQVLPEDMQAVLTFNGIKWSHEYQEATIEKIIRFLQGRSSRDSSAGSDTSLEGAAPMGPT
# [4] = kinase inhibitors against Plasmodium liver-stage infection, cell-based, known kinase inhibitor set, luminescence, hepatoma host viability (AID 624392; call rule not given here;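 further: infected cells incubated roughly two days before readout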); details: Plasmodium liver stage in hepatoma cells, luciferase luminescence, concentration not given here; liver cell % of control: measured here: host liver cell viability; parasite % of control: stronger effect = lower value
# [5] = ovarian cancer cell viability with rucaparib, profiling panel, oncology-focused library, rucaparib conditional (AID 1508598); details: patient-derived ovarian cancer cells, CellTiter-Glo viability, 144 h, stronger effect = lower value
# [6] = hESC survival regulators, cell-based (AID 493140; call rule not given here;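 further: cells exposed to compounds for four days before counting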); details: human embryonic stem cell survival screen; stronger effect = higher value
# [7] = liver-stage malaria parasite growth inhibition, primary screen, cell-based, HepG2, luciferase luminescence, HepG2 viability (AID 624349; in the data active means parasite load remaining mostly below about 12%, no sharp cut-off; inactive means mostly above about 10%;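 further: 100% = mean of DMSO negative control wells on the same plate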); details: P. berghei liver stage in HepG2, luciferase luminescence, concentration not given here; parasite load remaining: stronger effect = lower value; viability: measured here: HepG2 viability without parasites
# [8] = Cy5 fluorescence interference with SSB-bound oligo, artefact control for HCV NS3 helicase inhibitor project, biochemical, NIH Clinical Collection, E. coli SSB (AID 743268; call rule not given here)
# [9] = system: Hepatitis C virus NS3 helicase; assay: HCV NS3 helicase inhibitors, primary screen, biochemical, fluorescence polarization, NIH Clinical Collection (AID 743270; call rule not given here); details: NS3 helicase binding to Cy5-dT15 DNA, stronger effect = higher value, concentration not given here
# [10] = biological target: Single-stranded DNA-binding protein (Escherichia coli (strain K12)) (UniProt P0AGE0); assay: E. coli SSB displacement from DNA, counter-screen for HCV NS3 helicase inhibitor project, biochemical, fluorescence polarization, NIH Clinical Collection (AID 743271; in the data active means inhibition above about 28%); details: stronger effect = higher value, concentration not given here
# [11] = fluorescence interference in NS3h assay format, artefact control for HCV NS3 helicase inhibitor project, biochemical, NIH Clinical Collection (AID 743272; call rule not given here;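 further: HCV NS3 helicase with a Cy5 labelled single stranded DNA probe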); details: fluorescence interference counterscreen, stronger effect = lower value
# [12] = biological target: Mitogen-activated protein kinase 7 (Homo sapiens) (UniProt Q13164); assay: ERK5 transactivation activators in reporter cells, primary screen, cell-based, HTS (AID 1508626;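 active means luciferase signal above three times the same-plate solvent-only control wells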;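 further: luciferase driven by Gal4-ERK5 fusion binding five Gal4 sites before minimal TATA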); details: HeLa Gal4-ERK5 transactivation, 18 h, at 5 µM, stronger effect = higher value
# Sequence of Mitogen-activated protein kinase 7 (Homo sapiens) (Q13164 whole entry, looked up, the tested form may be a part): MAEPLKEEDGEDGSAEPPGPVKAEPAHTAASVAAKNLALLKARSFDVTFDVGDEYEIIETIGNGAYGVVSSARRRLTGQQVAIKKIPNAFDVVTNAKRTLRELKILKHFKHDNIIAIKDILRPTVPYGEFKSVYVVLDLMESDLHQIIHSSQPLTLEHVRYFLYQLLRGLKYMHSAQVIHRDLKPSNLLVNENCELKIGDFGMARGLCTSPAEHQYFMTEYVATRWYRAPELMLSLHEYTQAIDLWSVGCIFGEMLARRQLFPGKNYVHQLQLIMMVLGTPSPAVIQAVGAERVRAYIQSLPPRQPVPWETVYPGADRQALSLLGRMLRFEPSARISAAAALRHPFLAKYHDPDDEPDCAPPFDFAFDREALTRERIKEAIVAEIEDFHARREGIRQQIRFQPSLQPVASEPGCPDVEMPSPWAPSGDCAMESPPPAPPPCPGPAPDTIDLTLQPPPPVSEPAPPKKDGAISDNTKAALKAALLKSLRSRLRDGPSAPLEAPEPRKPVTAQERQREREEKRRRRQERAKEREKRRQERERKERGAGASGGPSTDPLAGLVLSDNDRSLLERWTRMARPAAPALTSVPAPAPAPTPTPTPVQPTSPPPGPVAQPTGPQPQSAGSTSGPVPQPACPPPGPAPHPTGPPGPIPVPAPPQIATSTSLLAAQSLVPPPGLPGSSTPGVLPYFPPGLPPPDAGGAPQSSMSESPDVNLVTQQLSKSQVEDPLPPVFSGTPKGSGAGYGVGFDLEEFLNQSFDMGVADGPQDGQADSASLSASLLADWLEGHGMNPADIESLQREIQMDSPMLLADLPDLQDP
# [13] = viability rescue of complex I mutant cybrids, primary screen, cell-based, galactose medium, ATP luminescence (AID 1645843;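 active means z-score of at least 1.8 in each of two replicates, scored against plate mean and spread of sample wells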;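 further: positive z means more ATP and so rescue of galactose-driven cybrid death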); details: complex I mutant cybrid cells, 72 h, stronger effect = higher value
# [14] = stronger effect = lower value, cell number ratio, induced over uninduced
# [15] = measured here: relative caspase fold change +Dox/-Dox
# [16] = measured here: total cells with miR-34 induction, stronger effect = lower value
# [17] = measured here: total cells without miR-34 induction
# [18] = MELAS cybrid survival, CellTiter-Glo 48 h, stronger effect = higher value
# [19] = Rieske KO mouse fibroblast survival, CellTiter-Glo 72 h
structure (smiles),measurement,setting,value
CCOc1nc2cccc(C(=O)OCc3oc(=O)oc3C)c2n1Cc1ccc(-c2ccccc2-c2noc(=O)[nH]2)cc1,fold change,[1]; [14],0.946 (inactive)
same,fold change,[1]; [15],0.471
same,cell count,[1]; [16],8160
same,cell count,[1]; [17],8630
same,z-score,[2]; [18],0.0175 (inactive)
same,z-score,[2]; [19],-0.018
same,remaining NAD,[3],10 nM (inactive)
Cc1ccc(NC(=O)c2ccc(CN3CCN(C)CC3)cc2)cc1Nc1nc(-c2cccnc2)cs1,liver cell % of control,[4],46.6% and 78.6% and 98.8%
same,parasite % of control,[4],29.5% (inactive) and 24.2% (inactive) and 36% (inactive)
same,fold change,[1]; [14],0.856 (inactive)
same,fold change,[1]; [15],1.16
same,cell count,[1]; [16],5500
same,cell count,[1]; [17],6420
same,z-score,[2]; [18],-0.618 (inactive)
same,z-score,[2]; [19],0.938
same,viability,"[5]; at 0.000305 µM, OCI-C5x cells, with rucaparib 10 µM, 100% = cells with rucaparib alone",103% (inactive)
same,viability,"[5]; at 0.000305 µM, OCI-C5x cells, without rucaparib",124% (inactive)
same,viability,"[5]; at 0.000305 µM, OCI-P5x cells, with rucaparib 20 µM, 100% = cells with rucaparib alone",105% (inactive)
same,viability,"[5]; at 0.000305 µM, OCI-P5x cells, without rucaparib",93.4% (active)
same,viability,"[5]; at 0.00122 µM, OCI-C5x cells, with rucaparib 10 µM, 100% = cells with rucaparib alone",105% (inactive)
same,viability,"[5]; at 0.00122 µM, OCI-C5x cells, without rucaparib",120% (inactive)
same,viability,"[5]; at 0.00122 µM, OCI-P5x cells, with rucaparib 20 µM, 100% = cells with rucaparib alone",109% (inactive)
same,viability,"[5]; at 0.00122 µM, OCI-P5x cells, without rucaparib",96.2% (active)
same,viability,"[5]; at 0.00488 µM, OCI-C5x cells, with rucaparib 10 µM, 100% = cells with rucaparib alone",112% (inactive)
same,viability,"[5]; at 0.00488 µM, OCI-C5x cells, without rucaparib",129% (inactive)
same,viability,"[5]; at 0.00488 µM, OCI-P5x cells, with rucaparib 20 µM, 100% = cells with rucaparib alone",102% (inactive)
same,viability,"[5]; at 0.00488 µM, OCI-P5x cells, without rucaparib",92.7% (active)
same,viability,"[5]; at 0.0195 µM, OCI-C5x cells, with rucaparib 10 µM, 100% = cells with rucaparib alone",109% (inactive)
same,viability,"[5]; at 0.0195 µM, OCI-C5x cells, without rucaparib",124% (inactive)
same,viability,"[5]; at 0.0195 µM, OCI-P5x cells, with rucaparib 20 µM, 100% = cells with rucaparib alone",99.3% (active)
same,viability,"[5]; at 0.0195 µM, OCI-P5x cells, without rucaparib",85.4% (active)
same,viability,"[5]; at 0.0781 µM, OCI-C5x cells, with rucaparib 10 µM, 100% = cells with rucaparib alone",100% (inactive)
same,viability,"[5]; at 0.0781 µM, OCI-C5x cells, without rucaparib",123% (inactive)
same,viability,"[5]; at 0.0781 µM, OCI-P5x cells, with rucaparib 20 µM, 100% = cells with rucaparib alone",97% (active)
same,viability,"[5]; at 0.0781 µM, OCI-P5x cells, without rucaparib",92.9% (active)
same,viability,"[5]; at 0.313 µM, OCI-C5x cells, with rucaparib 10 µM, 100% = cells with rucaparib alone",113% (inactive)
same,viability,"[5]; at 0.313 µM, OCI-C5x cells, without rucaparib",124% (inactive)
same,viability,"[5]; at 0.313 µM, OCI-P5x cells, with rucaparib 20 µM, 100% = cells with rucaparib alone",102% (inactive)
same,viability,"[5]; at 0.313 µM, OCI-P5x cells, without rucaparib",84.1% (active)
same,viability,"[5]; at 1.25 µM, OCI-C5x cells, with rucaparib 10 µM, 100% = cells with rucaparib alone",106% (inactive)
same,viability,"[5]; at 1.25 µM, OCI-C5x cells, without rucaparib",130% (inactive)
same,viability,"[5]; at 1.25 µM, OCI-P5x cells, with rucaparib 20 µM, 100% = cells with rucaparib alone",91.9% (active)
same,viability,"[5]; at 1.25 µM, OCI-P5x cells, without rucaparib",87.9% (active)
same,viability,"[5]; at 5 µM, OCI-C5x cells, with rucaparib 10 µM, 100% = cells with rucaparib alone",129% (inactive)
same,viability,"[5]; at 5 µM, OCI-C5x cells, without rucaparib",138% (inactive)
same,viability,"[5]; at 5 µM, OCI-P5x cells, with rucaparib 20 µM, 100% = cells with rucaparib alone",84.2% (active)
same,viability,"[5]; at 5 µM, OCI-P5x cells, without rucaparib",82% (active)
C[C@]12CC[C@@H]3c4ccc(OS(=O)(=O)O)cc4CC[C@H]3[C@@H]1CCC2=O,survival,[6],5.67 (inactive)
same,parasite load remaining,[7],64.3% (inactive) and 61.4% (inactive)
same,viability,[7],99.3% and 74.8%
same,fluorescence ratio,[8],1.03 (inactive)
same,inhibition,[9],-1.09% (inactive)
same,inhibition,[10],-2.76% (inactive)
same,fluorescence ratio,[11],1.01 (inactive)
same,fold change,[1]; [14],0.873 (inactive)
same,fold change,[1]; [15],0.967
same,cell count,[1]; [16],9010
same,cell count,[1]; [17],10300
same,z-score,[2]; [18],-0.105 (inactive)
same,z-score,[2]; [19],-0.186
same,remaining NAD,[3],10 nM (inactive)
same,luciferase signal,[12],76 AU (inactive)
N#Cc1ccc2[nH]cc(CCCCN3CCN(c4ccc5oc(C(N)=O)cc5c4)CC3)c2c1,fold change,[1]; [14],0.968 (inactive)
same,fold change,[1]; [15],0.515
same,cell count,[1]; [16],6440
same,cell count,[1]; [17],6650
same,z-score,[2]; [18],-0.594 (inactive)
same,z-score,[2]; [19],-0.181
same,remaining NAD,[3],10 nM (inactive)
COc1ccc2nc(Cn3cnc4cc(F)ccc4c3=O)[nH]c2c1,fold change,[1]; [14],0.891 (inactive)
same,fold change,[1]; [15],1.56
same,cell count,[1]; [16],7880
same,cell count,[1]; [17],8840
same,z-score,[2]; [18],-0.0496 (inactive)
same,z-score,[2]; [19],-0.0588
same,z-score,[13],-0.39 (inactive)
c1ccn2cc(CCNc3ncnc4nc[nH]c34)nc2c1,fold change,[1]; [14],0.837 (inactive)
same,fold change,[1]; [15],1.9
same,cell count,[1]; [16],8280
same,cell count,[1]; [17],9890
same,z-score,[2]; [18],-0.607 (inactive)
same,z-score,[2]; [19],-0.578
same,z-score,[13],-0.4 (inactive)
